PubChem BioAssay AID651803 (National Center for Advancing Translational Sciences (NCATS), 2012)
The campaign covered roughly 1,200 compounds. Fewer than 10 were called active. Calls come from the whole dose curve; as a rule, active = well fitted curve in the direction sought with a large enough effect; inconclusive = small, poorly fitted or top-dose-only effect, or another doubt; inactive = no such curve, though single readings can be large or run the other way. Not all results are given here. Residues, ends and D or L forms follow the SMILES beside them.

Molecular target: Transcriptional regulator ERG (Homo sapiens) (UniProt P11308)
Sequence (P11308 whole entry, looked up): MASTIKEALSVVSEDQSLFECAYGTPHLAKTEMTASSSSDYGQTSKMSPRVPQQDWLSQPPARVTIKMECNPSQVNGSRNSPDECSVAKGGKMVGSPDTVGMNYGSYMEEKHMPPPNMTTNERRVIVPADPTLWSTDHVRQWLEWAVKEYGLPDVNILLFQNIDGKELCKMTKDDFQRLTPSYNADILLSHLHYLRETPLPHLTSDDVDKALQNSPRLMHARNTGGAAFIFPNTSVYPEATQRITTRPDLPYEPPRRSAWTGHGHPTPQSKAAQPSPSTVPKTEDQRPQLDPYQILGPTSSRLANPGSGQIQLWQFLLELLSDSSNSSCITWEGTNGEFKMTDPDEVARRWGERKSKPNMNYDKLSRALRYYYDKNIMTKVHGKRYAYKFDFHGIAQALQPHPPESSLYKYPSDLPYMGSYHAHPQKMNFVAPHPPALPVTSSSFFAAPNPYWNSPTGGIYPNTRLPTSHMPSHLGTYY
Experiment: qHTS for Small Molecule Inhibitors of the ERG Ets/DNA interaction: TR assay against cherry picks; note: % of control where 0% means no effect
Conditions: ERG Ets domain-DNA fluorescence polarization, Texas red probe; series mostly up to 154 µM; activity change, negative = inhibition: at the top concentration
Description: The Ets family of proteins is a family of ~30 conserved transcription factors defined by the presence of an ~85 amino acid domain referred to as the Ets domain, which mediates sequence-specific DNA binding to a core DNA element GGAA/T.The Ets family member ERG has been linked to several neoplasms. […] More extensive studies of the effects of over-expression of ERG in prostate cells have recently been carried out and have shown that over-expression of ERG results in increased invasion. […] We will carry out a high throughout screen to identify inhibitors of the interaction between ERG and DNA using a fluorescence polarization (FP) assay with a His-tagged ERG Ets domain and fluorescently-labeled DNA probes to develop small molecule inhibitors of this interaction as probes to test this hypothesis and lay the groundwork for the development of targeted therapies against ERG. This is the confirmation against the cherry picks in theprimary screening assay. NIH Molecular Libraries Probe Production Network [MLPCN] NIH Chemical Genomics Center [NCGC] Grant: NS066464 PI Name: John Bushweller, University of Virgina
1.5 ul of protein solution (1 uM ERG domain in 300mM KCl, 50mM Tris-HCl, 1mM EDTA, 1mM DTT, pH 7.5); 20 nl Control plate and compound library plate; 1.5 ul mixture of 5 nM Fluorescein-DNA and 100nM Texas-615-DNA solution in same buffer as above solution; measure fluorescence polarization sequentially for fluorescein (Excitation = 480 nm, Emission = 535s, 535p nm) and Texas red (Excitation = 555 nm, Emission = 632s, 632p nm).

Activity change, negative = inhibition, inactive:
Cc1ccccc1OCc1nnc(SCC(=O)Nc2ccc(N3CCOCC3)c(Cl)c2)n1C -15.8%
O=C(O)c1cc(O)c2c(c1)[C@H]([C@H]1c3cc(C(=O)O)cc(O)c3C(=O)c3c(O[C@@H]4O[C@H](CO)[C@@H](O)[C@H](O)[C@H]4O)cccc31)c1cccc(OC3O[C@H](CO)[C@@H](O)[C@H](O)[C@H]3O)c1C2=O (some centres not stated) -12.2%
COc1ccccc1CN(C)C(=O)C(NC(=O)Cc1cccc2ccccc12)C(C)C (configuration not stated) -0.0885%
O=C(CN1C=NS(=O)(=O)c2ccccc21)Nc1ccc(Br)cc1 -7.5%
Cc1ccc(S(=O)(=O)NCC(=O)N(CC(=O)NCC2CCCO2)c2cccc(F)c2)cc1 (configuration not stated) -5.86%
Clc1ccc(SCc2nc3ccccc3[nH]2)cc1 -2.08%
CCc1n[nH]c(=S)n1/N=C/c1ccc(N(C)c2ccccc2)cc1 1.89%
CNC(=O)c1cccc(-n2c(C)nc3cccnc32)c1C 13%
Cc1ccc(/C=C2\SC(N3CCCCC3)=NC2=O)cc1 -1.4%
CCc1cccc(NC(=O)C2CCCN(S(=O)(=O)c3ccc4[nH]c(=O)ccc4c3)C2)c1 (configuration not stated) 0.67%
COc1ccc(-c2ccc(SCC(=O)NCc3ccc4c(c3)OCO4)nn2)cc1OC -14.9%
C=CCn1c(=O)[nH]c2cc(C(=O)N3CC=C(c4ccccc4)CC3)ccc2c1=O 0.0273%
COc1ccccc1CNC(=O)CCNC(=O)C1CCN(S(=O)(=O)c2ccccc2)CC1 -4.44%
Oc1ccc(Nc2ccc3ccccc3c2)cc1 -16%
Cc1ccc(OCC(=O)OCC(=O)c2ccccc2)cc1C 4.59%
CC(C)N1CCC(N2CCN(Cc3cccc4nonc34)CC2CCO)CC1 (configuration not stated) 6.57%
O=C(O)CNC(=O)/C(=C\c1ccc2c(c1)OCO2)NC(=O)c1ccc(Br)cc1 3.73%
O=C(COc1coc(CN2CCCc3ccccc32)cc1=O)Nc1cccc([N+](=O)[O-])c1 2.41%
COc1cccc(CC2(CO)CCN(S(=O)(=O)N(C)C)CC2)c1 2.59%
CCOc1cc(C2c3c(oc4ccccc4c3=O)C(=O)N2Cc2ccc(OC)cc2)ccc1O (configuration not stated) -8.68%
Cc1cccc(-c2oc3ccccc3c2-c2ccc3c(c2)OCO3)c1 2.05%
Cc1ncc([N+](=O)[O-])n1CC(=O)N/N=C/c1ccc(F)cc1 -3.78%
Cc1ccc(C(=O)Nc2ccc(C(=O)N/N=C/c3c[nH]c4ccccc34)cc2)cc1 -28.5%
Cc1ccc(/C=C2\Sc3ccccc3C2=O)s1 -2.68%
COc1ccc([C@@H](NC(=O)OC(C)(C)C)C(=O)OC(C)(C)C)cc1 -13.8%
O=c1ccc(-c2ccc(S(=O)(=O)Nc3cccc(Br)c3)o2)n[nH]1 2.8%
Nn1c(Cc2ccccc2)nc2sc3c(c2c1=O)CCC3 5.36%
CCCN(CCC)Cc1c(C(=O)N/N=C/c2cccs2)nnn1-c1nonc1N 1.84%
Cn1c(CNC(=O)CNC(=O)c2ccc(C(C)(C)C)cc2)cc(=O)n(C)c1=O -3.56%
C/C(=N\Nc1ccc(C#N)cc1[N+](=O)[O-])c1ccc(C)o1 0.206%
CC(=O)Nc1ccc(NC(=O)C(C)OC(=O)C2CCN(S(=O)(=O)c3ccc4c(c3)OCCO4)CC2)cc1 (configuration not stated) 1.51%
CCS(=O)(=O)N1CCC(C(=O)OCC(=O)c2ccc(Br)cc2)CC1 8.14%
Cn1c(SCC(=O)N2CCN(C(=O)c3ccco3)CC2)nnc1-c1ccc(NS(C)(=O)=O)cc1 -9.66%
CCOC(=O)N1CCC(NC(=O)Cc2ccccc2)CC1 1.65%
CC(=O)NC(Cc1ccccc1)C(=O)NC(Cc1ccccc1)C(=O)O (stereo not drawn) (Ac-Phe-Phe-OH; configuration not given here) 8.39%
COc1ccccc1C(=O)Nn1c(-c2cccs2)nc2ccccc2c1=O 2.95%
Cc1c(OC(C(=O)O)c2ccccc2)ccc2c(-c3ccccc3)cc(=O)oc12 (configuration not stated) 3.4%
COc1cc(C(=O)Cc2nc3ccccc3n2C)cc(OC)c1OC -6.52%
CC(=O)Nc1ccc(NC(=O)Nc2ccc(C)cc2C)cc1 1.3%
CCOc1ccc(N/C(SCc2cccc([N+](=O)[O-])c2)=C(/C#N)C(N)=O)cc1 -6.84%
CC(C)(C)SC(=O)CC1NS(=O)(=O)OC2CCCCC12 (configuration not stated) 1.13%
Cc1cccn2c(=O)cc(COc3ccc(NC(=O)C(C)C)cc3)nc12 -1.94%
CCc1nnc2c(N3CCN(c4cccc(C(F)(F)F)c4)CC3)nc3ccccc3n12 -11.3%
COC(=O)c1ccc2c(=O)n(CCN3CCOCC3)c(SCC(=O)Nc3ccc(OC)cc3OC)nc2c1 7.16%
COc1ccc(S(=O)(=O)N2CCc3ccccc32)cc1C(=O)N(CC(C)C)C1CCS(=O)(=O)C1 (configuration not stated) 0.304%
FC(F)(F)COc1cc(-c2nnc(SCc3ccccc3)n2Cc2ccco2)cc(OCC(F)(F)F)n1 -11.3%
N/C(=N\c1nc2ccccc2o1)NC(=O)c1cccc(Br)c1 1.54%
Cc1ccccc1OCC(=O)Nc1ccc2[nH]ncc2c1 -5.59%
CCN1CCN(CCCN(Cc2cccs2)C(=S)Nc2ccccc2C)CC1 -20.8%
Nc1ccc2nc3c(=O)n(CCc4ccccc4)c(=O)[nH]c3nc2c1 38.9%
CCOC(=O)C1=C(C)N(C[C@@H]2CC[C@@H](Cc3ccc(-c4ccccc4)cc3)O2)C(=O)NC1c1ccc([N+](=O)[O-])cc1 (some centres not stated) 0.997%
COc1cc(/C=C/C(=O)OCC(=O)NC(=O)NC2CCCCC2C)ccc1OC(F)F (configuration not stated) 1.76%
O=S(=O)(NCCC1=CCCCC1)c1ccc(OC(F)(F)F)cc1 -22.2%
CCN1C(=O)CSc2ccc(C(=O)NC3CCCCC3)cc21 1.14%
COc1ccc(C2(C(=O)Nc3ccc(OC)cc3OC)CCCC2)cc1 -3.52%
CC1COc2ccccc2N1S(=O)(=O)c1ccc(Cl)cc1 (configuration not stated) 6.25%
CCOC(=O)C1CCN(C(=O)c2cccc(S(=O)(=O)N3CCCc4ccccc43)c2)CC1 -15.3%
O=C(Nc1cc2c(cc1Cl)-c1ccc([N+](=O)[O-])cc1C2=NO)C(F)(F)F -27.9%
CC(C)C(C(=O)O)N1CCS(=O)(=O)CC1 (configuration not stated) 4.35%
CCN(CC)c1ccc2cc(-c3nc(-c4cc(OC)c(OC)c(OC)c4)no3)c(=O)oc2c1 9.56%
CCOC(=O)c1ccc(NC(=O)c2cn(-c3ccccc3)nc2-c2ccc(OC)c(OC)c2)cc1 -9.46%
CC(OC(=O)C1CCN(S(=O)(=O)c2ccccc2C(F)(F)F)CC1)C(=O)N(C)Cc1ccccc1 (configuration not stated) 1.27%
